For 37 compounds, Inhibition results are on record in ChEMBL document CHEMBL1157539, “Thousands of chemical starting points for antimalarial lead identification” (Nature, 2010).

For orientation: Inhibition means the change of the read-out against control, counted positive when it falls.

For this assay, the system named is Plasmodium falciparum. Description: GSK_TCMDC: Inhibition of Plasmodium falciparum Dd2 in whole red blood cells, using parasite LDH activity as an index of growth. Test compounds present at 2uM. The assay is classed as functional.
`COc1cccc(-c2nc3c(N4CCN(c5ccncc5)CC4)cccc3n2CC2CCCCCN2)n1.O=C(O)C(F)(F)F` (configuration not stated) registered an Inhibition of 31%.

Compound `O=C(NCCCCN1CCC(c2ccc3c(c2OCc2ccccn2)CCCC3)CC1)c1ccc(NC(=O)c2ccc(Cl)cc2)cc1` came in with an Inhibition of 70%. The figure for `Cc1cc(N[C@@H](CC(C)C)C(=O)NC2CCCC2)nc(NCC2CCCCC2)n1.O=C(O)C(F)(F)F` is 88%; for `N=C(Nc1cccc(Cc2ccccc2)n1)Nc1ncccn1` it is 34%; for `CCCNCc1ccc(-c2ccc(CN(Cc3ccc4c(c3)OCO4)C(=O)Cc3cccnc3)cc2)nc1.O=C(O)C(F)(F)F` it is 53%.

Take `CS(=O)(=O)c1ccc(CNCc2ccc(-c3ccc(-c4nc5cc(C(F)(F)F)ccc5[nH]4)cc3)cc2)cc1.O=C(O)C(F)(F)F`: the Inhibition was 82%.

For the compound `O=C1SC(S)=NC1=CNCCCCCCO`, the Inhibition was determined as 1%. The figure for `CCN(CC)c1nc(Nc2cc(C)ccc2C)nc(Nc2ccccc2O)n1` is 99%; for `CCOC(=O)c1ccc(NC(=O)N[C@@H](Cc2ccccc2)C(=O)NC2CCN(Cc3ccc(OCCCN(C)C)cc3)C2)cc1` (some centres not stated) it is 8%; for `Cc1cc(C(=O)NC2CCN(CC3(c4ccccc4)CCCCC3)CC2)on1` it is 95%. The compound `CN(C)CCCN1CCN(C(=O)c2cccc(-c3noc(C(F)(F)F)n3)c2)CC1` gave an Inhibition of 60%. Compound `O=C(Nc1cccc(CN2CCCN(Cc3cccc(Cl)c3)CC2)c1)c1ccc(Cl)c(Cl)c1.O=C(O)C(F)(F)F` had an Inhibition of 17%. The figure for `Cc1cc(-c2cccc3c(NC(=O)N4CCc5cc6nccc(N7CCN8CCC[C@H]8C7)c6cc54)cccc23)cc(C)n1.Cl` is 100%; for `CNCCNCc1ccc(-c2ccc(-c3nc4cc(F)ccc4[nH]3)cc2)cc1.O=C(O)C(F)(F)F` it is 97%; for `CC(=O)/N=C1\N=C(NC(C)=O)NC(C)(C)N1OCCCOc1ccc(Cl)c(Cl)c1` it is 94%. Compound `Oc1cccc(Nc2nc(NCc3ccccc3)c3ccccc3n2)c1` showed an Inhibition of 99%. The figure for `NS(=O)(=O)c1ccccc1Nc1nc(Nc2ccc(N3CCOCC3)cc2)nc2c1CCC2.O=CO` is 99%.

For the compound `CCOc1ccc(-c2nonc2NC(=O)c2ccc(F)cc2)cc1OCC`, the Inhibition is recorded as 99%. The figure for `CCN1CCN(c2cc(C)c3cc(NC(=O)c4ccc(OC)c(OC)c4)ccc3n2)CC1` is 23%; for `Br.N=C1N=C(N)NC2(CCCCC2)N1OCCCOc1cccc2ccccc12` it is 96%; for `O=C(c1ccc([N+](=O)[O-])o1)N1CCN(c2nc3c(Cl)cccc3s2)CC1` it is 87%. With `FC(F)(F)c1ccc2[nH]c(-c3cccc(-c4cccc(CNCC5CCCO5)c4)c3)nc2c1.O=C(O)C(F)(F)F` (configuration not stated) the figure was 96%. With `CC(C)CNCc1ccc(-c2cccc(CNC3CCN(Cc4ccccc4)CC3)c2)cc1.O=C(O)C(F)(F)F` the figure was 100%; with `Cc1cc(N[C@@H](Cc2ccccc2)C(=O)NCCCOC(C)C)nc(NCC2CCCCC2)n1.O=C(O)C(F)(F)F`, 25%. Regarding `CN(CCCCCNC(=O)/C=C/c1ccc(Cl)c(Cl)c1)CCc1c[nH]c2ccccc12`, the Inhibition came to 18%. The figure for `CC(=O)Nc1nc(C(=O)Nc2ccc(-c3cccc(-c4nc5cc(C(F)(F)F)ccc5[nH]4)c3)cc2)cs1` is 97%; for `NC(=O)c1cc(-c2ccccc2)cc2c(C3CCC(NCc4ccccc4)C3)c[nH]c12` (configuration not stated) it is 30%. Turning to `O=C(Nc1cccc(-c2csc(-c3nc4ccccc4[nH]3)c2)c1)c1ccoc1`, the Inhibition was determined as 67%. With `O=c1cc(NCCCNC2CCCc3c2ccc2ccccc32)[nH]c2ccccc12` (configuration not stated) the figure was 30%; with `Cc1cc(-c2cccc3c(C(=O)N4CCc5cc6nccc(N7CCCN(C)CC7)c6cc54)cccc23)cc(C)n1.Cl`, 100%; with `CCCCC(=O)Nc1cc(=O)[nH]c2nc(-c3ccc(Cl)cc3)nn12`, 77%. `O=C(O)C(F)(F)F.O=C1CCCN1CCCNCc1ccc(-c2cccc(-c3nc4cc(F)ccc4[nH]3)c2)cc1` came in with an Inhibition of 8%. With `O=C(c1ccc(-c2ccc(-c3nc4cc(C(F)(F)F)ccc4[nH]3)s2)cc1)N1CCCCC1CN1CCC(O)C1` (configuration not stated) the figure was 80%; with `COc1ccc2nccc([C@@H](O)CN3CCC(NC(=O)/C=C/c4ccc5[nH]c(=O)ccc5c4)CC3)c2c1`, 83%.

`CCNC(=O)c1cc(S(=O)(=O)N2CCN(c3ccccn3)CC2)cs1` displayed an Inhibition of 94%. The figure for `C(=NNc1nc2ccccc2[nH]1)c1ccccc1OCc1ccccc1` is 90%. With `CC(C)(C)C(=O)Nc1ccc(N2CCN(C(c3ccccc3)c3ccccc3)CC2)c(Cl)c1` the figure was 94%.
